# An excerpt weighted towards active compounds, which were near 9.2% of everything screened.
# UCHL1 inh: inhibitors of human UCHL1 deubiquitinase | P09936 | purified UCHL1, Ub-rhodamine cleavage fluorescence | inhibition, % at 20 µM | 47,000 tested, 0.2% active | AID 1645859
# OTUD3 inh: inhibitors of human OTUD3 deubiquitinase; purified OTUD3, Ub-rhodamine fluorescence, 2 h; inhibition, % at 25 µM; 47,000 tested, 0.7% active
# USP7 block: inhibitors of human USP7 deubiquitinase. inhibition, % at 20 µM. Q93009. purified USP7, Ub-rhodamine cleavage fluorescence. AID 1645854. 47,000 tested, 0.3% active
# USP10 block: blocks human USP10 ubiquitin-rhodamine cleavage. 47,000 tested, 1.1% active. purified USP10, Ub-rhodamine fluorescence, 60 min. inhibition, % at 20 µM. Q14694. AID 1645856
# USP17 inh: inhibitors of human USP17 deubiquitinase; A8MUK1; purified USP17, Ub-rhodamine cleavage fluorescence, 3 h; inhibition, % at 50 µM; 47,000 tested, 6.5% active; AID 1645855
# Target sequence (A8MUK1 whole entry, looked up): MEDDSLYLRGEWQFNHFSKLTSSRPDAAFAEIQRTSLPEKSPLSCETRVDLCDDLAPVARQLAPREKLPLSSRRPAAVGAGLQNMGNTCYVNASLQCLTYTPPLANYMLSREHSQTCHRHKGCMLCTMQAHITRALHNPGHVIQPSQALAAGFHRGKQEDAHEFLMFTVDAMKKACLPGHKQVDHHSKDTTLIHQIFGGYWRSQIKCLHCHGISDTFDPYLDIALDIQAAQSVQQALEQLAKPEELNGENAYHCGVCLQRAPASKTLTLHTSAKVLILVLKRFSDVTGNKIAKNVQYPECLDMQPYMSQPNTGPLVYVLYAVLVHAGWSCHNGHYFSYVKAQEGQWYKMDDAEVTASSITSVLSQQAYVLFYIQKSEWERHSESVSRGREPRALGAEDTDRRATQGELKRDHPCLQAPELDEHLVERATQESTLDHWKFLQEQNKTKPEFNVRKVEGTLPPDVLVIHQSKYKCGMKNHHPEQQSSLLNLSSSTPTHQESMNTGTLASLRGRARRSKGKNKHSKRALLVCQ
# USP8 inh: human USP8 deubiquitinase inhibition; P40818; purified USP8, Ub-rhodamine cleavage fluorescence, 30 min; 47,000 tested, 4.2% active; inhibition, % at 20 µM
# Active calls of the source: *; . = not tested or not shown. Cut-off read from the data, not from the text of the source: active = inhibition above about 30%; inactive = the rest.
SMILES,UCHL1 inh,OTUD3 inh,USP7 block,USP10 block,USP17 inh,USP8 inh
CCCCCc1cc(O)c2c(ccc3c(O)c4c(cc32)C(C)(C)c2cc(O)cc(O)c2C4=O)c1,2,4,-1,10,31*,1
O=S(=O)(O)c1ccc(Cc2ncc(C(F)(F)F)cc2Cl)s1,1,3,1,2,0,0
O=C(c1ccoc1)N1CCC2(CC1)CCN(c1ncccn1)CC2,-5,-6,-5,-1,-15,-83
O=[N+]([O-])c1ccc(C(c2ccc[nH]2)c2ccc[nH]2)cc1,2,1,-2,-6,37*,-22
Cc1nc(N2CCC(C(=O)O)CC2)c2oc3ccccc3c2n1,0,-4,1,2,-8,3
O=c1cc(-c2cncc(-c3cc4ccccc4o3)c2)nc(-c2ccccc2)[nH]1,-1,0,4,1,5,4
O=C(Nc1nnc(Cc2ccccc2)s1)c1ccccc1[N+](=O)[O-],-2,0,-1,3,-10,-58
O=C(Nc1cccc(C(F)(F)F)c1)c1ccc2c(c1)SC1=NS(=O)(=O)CCN12,-1,0,-2,3,35*,0
C=C(CCC(C)(C)/C=C/CC/C(C)=C/COC(COP(=O)(O)O[C@@H]1OC(C(N)=O)[C@@](C)(O)[C@H](OC(N)=O)C1O[C@@H]1OC(CO[C@@H]2OC(CO)[C@H](O)[C@H](O)C2O)[C@H](O[C@@H]2OC(CO)[C@H](O[C@@H]3OC(C(=O)NC4=C(O)CCC4=O)[C@H](O)[C@H](O)C3O)[C@H](O)C2NC(C)=O)C(O)[C@@H]1NC(C)=O)C(=O)O)CC1C(=C)CCCC1(C)C (some centres not stated),-15,-16,23,-4,-8,-91
COc1cc(CO)cc2c1C(=O)c1c(O)cc(O)cc1C2=O,3,0,5,3,8,5
O=C(NCCc1nc2ccccc2n1CCCOc1ccccc1Cl)C1CCCCC1,-4,33*,-5,31*,83*,74*
O=C(Nc1ccccc1C(=O)N1CCCC1)c1ccc(CN2CCc3ccccc3C2)cc1,0,5,1,-3,15,40*
O=c1[nH]c2c(cc1CNCc1cccnc1)c(-c1cccc(F)c1)nn2-c1ccccc1,-3,-16,-4,-4,-43,68*
Cc1ccc(CNC(=O)c2ccc3c(=O)nc4c(-c5ccccc5F)n[nH]n4c3c2)cc1,0,13,3,26,35*,6
Cc1ccc(C)c(Nc2nc3c(S(=O)(=O)c4ccccc4)nnn3c3ccccc23)c1,3,10,7,4,19,39*
COc1ccc(/C=C/C(=O)Nc2nc3n(n2)C(c2ccccc2)CC(=O)N3)cc1 (configuration not stated),7,14,13,21,12,73*
CCCCCCCCCCCCCCCc1cc(O)cc(O)c1C(=O)O,7,36*,12,63*,89*,25
COc1ccc(-n2nnnc2CN2CCN(S(=O)(=O)c3ccc(F)cc3)CC2)cc1,0,0,1,1,34*,0
O=C(c1c(F)cccc1F)N1CCCC(c2[nH]nc3nccnc23)C1 (configuration not stated),-1,-1,0,0,6,30*
O=C(CCc1nnc2n(Cc3ccccc3Cl)c(=O)c3ccccc3n12)NCc1ccccn1,0,13,-19,-5,45*,-7
O=C1N(c2ccc(F)cc2)C2CS(=O)(=O)CC2N1c1ccccc1Cl (configuration not stated),0,5,-1,1,12,3
Nc1c(-c2nc3ccccc3[nH]2)c2nc3ccccc3nc2n1Cc1cccc(Cl)c1,-12,18,-6,-5,46*,16
COc1cccc(C(=O)Nc2ccc(SC(C)C(=O)Nc3ccc(C(N)=O)cc3)cc2)c1 (configuration not stated),1,0,7,36*,23,15
COc1ccc(NC(C)=O)cc1S(=O)(=O)N(CC(=O)Nc1ccc(C)cc1)CC(=O)Nc1ccc(C)cc1,2,-5,5,-4,34*,1
O=c1[nH]c(C2CCN(S(=O)(=O)c3ccc(S(=O)(=O)N4CCOCC4)cc3)CC2)nc2c1nnn2Cc1cccc(Cl)c1,6,0,9,28,7,35*
SMILES,UCHL1 inh,OTUD3 inh,USP7 block,USP10 block,USP17 inh,USP8 inh
COc1ccc(OC)c(/C=C(/C#N)c2nc(-c3ccc4c(c3)OCO4)cs2)c1,-156,-182,-140,-4,-146,-267
CC(=O)O[C@@H]1/C=C(/C)[C@H](OC(=O)c2ccc(O)cc2)C/C=C(/C)CCCC1(C)C,8,-1,9,18,31*,12
CCOc1ccc(C2=NCCNC3=C2C(c2ccccc2)N(c2ccccc2)C3=O)cc1 (configuration not stated),1,23,8,0,7,30*
Cn1c(-c2ccccc2)c(C(=O)COC(=O)c2cc(=O)[nH]c3ccccc23)c2ccccc21,4,8,7,-3,16,20
Cc1ccc(-n2c(=O)[nH]c3c(C(N)=O)nc(-c4cccnc4)nc32)cc1,0,31*,4,-4,34*,7
O=C(Cn1cnc(S(=O)(=O)N2CCCC2)c1)Nc1ccc2c(c1)OCO2,0,-5,-3,-2,.,27
COC(=O)c1ccc(NC(=O)CC(NC(=O)C(F)(F)F)c2cccs2)cc1 (configuration not stated),0,-6,0,4,-8,-8
O=C(c1cc(-c2ccncc2)n[nH]1)N1CCN(C(=O)c2cccc3[nH]ccc23)CC1,4,6,8,-2,6,17
O=C(Cc1ccc(F)cc1)N1CCC2(CC1)NCCc1[nH]cnc12,-1,14,3,-2,8,39*
COc1cccc(C(=O)N(Cc2nc3nc(C)cc(=O)n3[nH]2)c2ccccc2)c1,0,-3,0,6,-4,-3
COCCn1c(SCC(=O)Nc2ccc(OC)cc2)nnc1-c1c[nH]c2ccccc12,0,3,-1,0,9,4
O=C(NC1CC1)c1nc(-c2cn(-c3ccc(Cl)cc3)nn2)no1,1,2,12,6,18,40*
Cn1nc(C(=O)Nc2cccc(F)c2)c(=O)c2ccccc21,0,17,-2,5,45*,3
COc1ccc(-c2nc(NC(=O)C3CC3)sc2C)cc1,-4,-7,0,3,30,3
Cc1nn(-c2ccccc2)c2[nH]c(=O)c(CNCc3ccco3)cc12,0,-2,4,-2,-27,-5
Cc1cc(Cl)ccc1NC(=O)c1cc(-c2cccnc2)n[nH]1,0,-1,7,1,67*,7
COc1ccc(CNC(=O)CN(c2ccccc2)S(=O)(=O)c2ccc(F)cc2)cc1OC,-1,0,-4,0,-1,-1
O=C(/C=C/c1ccc(Br)cc1)Nc1cnc2ccccc2c1,3,-3,10,15,11,49*
